For the assay, the target named is AMP-activated protein kinase, AMPK (Homo sapiens) (UniProt P54646+O43741+P54619+Q9UGJ0+Q9Y478+Q13131+Q9UGI9). Description: AMP-dependent Kinase enzyme assay. An in vitro enzyme assay that detects ADP turnover that is directly proportional to AMPK activity. This uses naive AMPK that is activated during the assay with MK-8722. More on the design: scale not given: direction of the effect not stated beside the values. The conditions noted are these: 30 µM. Format: functional.
Regarding `NC(=O)C1CCN(CCCNC(=O)Nc2nncs2)CC1`, the Percent Effect is 1.35%. For the compound `Cc1cc(CN(C)C(=O)Nc2ccccc2C)no1`, the Percent Effect stood at 9.79%. Then `CN(C)c1nccnc1C1CCN(C(=O)C2(C)CCCCN2C)CC1` (centres undefined), with 9.26%. With `COC(=O)C1CCN(C(=O)Cn2ccc(-c3ccsc3)n2)CC1`, the Percent Effect is -3.29%. Then `CN(C)S(=O)(=O)N1CCCCCC1c1cc(-c2ccc(F)cc2)no1` (centres undefined), with 18%; and `CC(C)[C@H]1CN(Cc2nccn2C)C[C@@H]1NC(=O)COCC(N)=O`, with 9.37%. The same measure for `Cc1cc(=O)n2nc(Oc3ccc(F)c(F)c3)sc2n1`: -9.97%. The same measure for `COc1ncc(NCc2cc(C#N)cs2)cc1C(N)=O`: 6.61%; for `CN(Cc1ccccc1)S(=O)(=O)N1C[C@@H](C(=O)O)[C@H](C2CC2)C1`: 3.92%; for `CSCCC(NC(N)=O)C(=O)NCc1ccc(-n2cccn2)cc1` (centres undefined): 0.578%.

With `CCOc1ccc(C(=O)NC2CC2)cc1C`, the Percent Effect was found to be 4.59%. The same measure for `CCC[C@@H]1CN(Cc2cc(C#N)n(C)c2C)C[C@H]1NS(C)(=O)=O`: -87.1%. Then `Cn1nccc1-c1cccc(CC2CCN(S(C)(=O)=O)C2)n1` (centres undefined), with 8.3%; and `CCC(=O)NCCc1cc2nc(-c3ccncc3)ccn2n1`, with 18.1%; and `FC(F)(F)c1ccnc(N2CCCN(Cc3ccccn3)CC2)n1`, with -1.31%.

As for `Fc1ccc(OCCCNC2=NCCCN2)cc1`, the Percent Effect turned out to be 0.73%. The same measure for `CCC(C#N)NC(=O)c1sccc1OC` (centres undefined): 2.49%. Then `Cc1nc(CN(C)S(=O)(=O)c2ccccc2C(F)(F)F)no1`, with 4.4%; and `CSc1nccc(N2CCC(NCc3ccc4c(c3)OCO4)CC2)n1`, with 15%; and `Cc1cnn(C2CN(CCOc3cccc(C#N)c3)C2)c1`, with 3.61%. In the case of `Cc1c(NC(=O)c2cnc[nH]2)cccc1C(=O)NC(C)(C)C`, the Percent Effect was 15%. Turning to `Cc1ccc(-c2noc(C3CCN3C(=O)c3cc[nH]n3)n2)s1` (centres undefined), the Percent Effect turned out to be 16%. The same measure for `COc1cc(Br)c(CNc2ccn(CCC(N)=O)n2)cc1OC`: 3.74%. Then `Cc1occc1CNc1ncccc1S(N)(=O)=O`, with 6.37%; and `Cc1cnc(C(=O)N2CC(=O)N(c3ccccc3Cl)CC2C)cn1` (centres undefined), with 12.5%; and `COc1cccc(-c2ncc(CN3CC[C@H]4CC[C@@H](C3)N4)s2)c1`, with 7.14%. As to `O=S(=O)(N1CCOCC1)N1CCCCC1CCn1cccn1` (centres undefined), the Percent Effect is 29.5%.

Consider `CNS(=O)(=O)CC(=O)N1CCC(c2cc3ccccc3[nH]2)CC1`, for which the Percent Effect turned out to be 16.4%.

Consider `COc1ccccc1OCCN(C)Cc1c(C2CC2)[nH]c2ncccc12`, for which the Percent Effect stood at 11.7%. For the compound `O=C1C(N2CC[C@@H](O)C2)CCCN1Cc1cccc(C(F)(F)F)c1` (some centres undefined), the Percent Effect worked out at 5.51%. The same measure for `Cc1noc(C2CCCN(Cn3cc(Br)cn3)C2)n1` (centres undefined): -2.31%; for `CCc1n[nH]c(C(=O)NCCn2ccnc2C)c1C`: -2.67%; for `CCC(CC)C(=O)N1CCC2(CC1)c1ccccc1[C@@H](OC)[C@@H]2O`: 14%. The same measure for `CC1C(=O)NCCN1CCOc1ccc(C#N)cc1` (centres undefined): 3.66%; for `CC(C)(CN1CCC2(CCNCC2)CC1)N1CCOCC1`: 0.354%; for `CCSc1cccc(NCc2cccnc2)c1`: -1.67%. The same measure for `O=C1NCCN(CC2CCCCC2)C1CC(=O)N1CCc2n[nH]cc2C1` (centres undefined): -8.97%; for `Cc1cc(CNS(C)(=O)=O)ccc1N(C)C`: 1.62%. Turning to `COc1cccc2c1OCC(Cc1cc(C(N)=O)ccn1)C2` (centres undefined), the Percent Effect is -13%.

For the origin of these results see ChEMBL document CHEMBL3988442, “University of Dundee, Small-Polar-MMV Screening Library” (2021).
